The whole screen tested about 360,000 compounds, of which about 2,800 (0.78%) were called active. The full list was thinned out, with actives kept by preference. Values without a mark were called inactive. Cut-off read from the data, not from the text of the source: active = inhibition above about 26%; inactive = the rest.

For the assay, the system named is Nicotinate-nucleotide adenylyltransferase NadD (Staphylococcus aureus N315). Kind of assay: S. aureus NadD enzyme activity blockers – biochemical, colorimetric, uHTS, primary screen (AID 602399). As to conditions: purified NadD enzyme, colorimetric absorbance read-out; at 20 µM; active compounds read high.
As a reminder, the inhibition is the drop in the measured response relative to a control, in per cent. Regarding `Cc1ccc(S(=O)(=O)N2CCN(C(=O)COC(=O)/C=C/c3cccc(Cl)c3)CC2)c(C)c1`, the inhibition was -1.3%.
Take `COc1ccc(Cl)cc1-n1c(=S)sc2c(=O)n(-c3ccc(F)cc3)c(SCC(=O)O)nc21`: the inhibition was -1.15%.
The result for `Cc1c(C(=O)N(C)CCc2cnn(C)c2)oc2c(F)cccc12` reads -0.376%.
For `O=Nc1c(O)cc(O)c2ccccc12`, the inhibition is -0.774%.
Consider `CC(C)(C)C(=O)CCN1C(=O)C2(OCCO2)c2ccccc21`, for which the inhibition is -0.902%.
`Cc1c(C(=O)OCC(=O)N(CCC#N)c2ccccc2)oc2c1ccc1ccccc12`: the inhibition is -4.25%.
The value for `O=C(NC(Nc1nc2ccc([N+](=O)[O-])cc2s1)(C(F)(F)F)C(F)(F)F)c1ccccc1` was -2.21%.
For the compound `O=C1Nc2ccc(Br)cc2/C1=N/N=C/C1=C(N2CCOCC2)C(=C\c2ccccc2)/CC1`, the inhibition is 30.5% (active).
Turning to `CCCc1cc(=O)[nH]c(SCC(=O)Nc2sc3c(c2C#N)CCCC3)n1`, the inhibition is 0.874%.
For the compound `NC(=O)NC(=O)CSc1nc2cc([N+](=O)[O-])ccc2n1-c1cccc(C(F)(F)F)c1`, the inhibition is 17.8%.
Turning to `COc1cccc2c1C(=O)c1c(O)c3c(c(O)c1C2=O)CC(O)(C(C)=NNC(=O)c1ccc(Cl)c(Cl)c1)CC3OC1CC(N)C(O)C(C)O1` (configuration not stated), the inhibition was 38.5% (active).
As for `COc1cccc(C(=O)NC(=O)Nc2nc(C)cc(C(F)(F)F)n2)c1`, the inhibition is 1.69%.
As for `CCn1c(SCC(=O)N/N=C/C=C/c2ccccc2[N+](=O)[O-])nnc1-c1ccccc1`, the inhibition was 5.92%.
For the compound `C=CC1=C(C(=O)O)N2C(=O)[C@@H](NC(=O)/C(=N\OCC(=O)O)c3csc(N)n3)[C@H]2SC1`, the inhibition was 15.8%.
In the case of `CCn1cc(C(=O)NC2CCCCCC2)c(=O)c2cc(S(=O)(=O)N3CCCCC3)ccc21`, the inhibition is -1.8%.
Take `CN(C)c1nc(N)nc(Cn2nnc(-c3ccc(C(F)(F)F)cc3)n2)n1`: the inhibition is -3.29%.
As for `CCOc1ccc(CCN2C(=S)N([C@@H](CC(C)C)CN3CCC[C@@H]3CN3C(=S)NC[C@@H]3Cc3ccc(O)cc3)C[C@@H]2Cc2ccc(O)cc2)cc1`, the inhibition was 35% (active).
As to `Cc1ccc2sc(NNC(=O)c3ccc4c(c3)OCCO4)nc2c1C`, the inhibition is 11.1%.
For `COc1ccc(N=Nc2ccc(O)c(P(=O)(c3ccccc3)c3ccccc3)c2)cc1`, the inhibition is 30.9% (active).
The value for `COCCN(C(=O)C(C)N1C(=O)c2ccccc2C1=O)c1c(N)n(CC(C)C)c(=O)[nH]c1=O` (configuration not stated) was 0.415%.
On to `O=C(CC1SC(=Nc2ccccc2)N(Cc2ccccn2)C1=O)Nc1cccc(Cl)c1` (configuration not stated), for which the inhibition is 7.98%.
As for `Cc1ccc(Cn2c(C)nc3c(c2=O)c2nc4ccccc4nc2n3Cc2ccco2)cc1`, the inhibition is 49% (active).
With `COCCCn1c(=O)/c(=C/c2ccccc2OC(C)C)s/c1=C(\C#N)C(=O)Nc1ccc(C(=O)O)cc1`, the inhibition is 32% (active).
Consider `NS(=O)(=O)c1ccc(NC(=O)COC(=O)CCc2c[nH]c3ccccc23)cc1`, for which the inhibition was -1.06%.
On to `COC(=O)COc1ccc2c(c1C)O/C(=C\c1ccco1)C2=O`, for which the inhibition was -6.79%.
With `CCCCC(=O)Nc1nc(C)c(-c2csc(Nc3ccc(Cl)cc3)n2)s1`, the inhibition is 20.5%.
The value for `CC(C)c1nc(CNC(=O)CC2C(=O)NCCN2Cc2ccoc2)cs1` (configuration not stated) was 0.09%; that for `Cc1noc(C)c1S(=O)(=O)Nc1ccc(C(=O)N2CCN(c3ccc(F)cc3)CC2)cc1` was 10.7%; that for `CCCn1c(C(C)Nc2nc(-c3ccc(C)cc3)cs2)nc2cc(Cl)c(N3CCCCC3)cc21` (configuration not stated) was 30.3% (active).
Regarding `Nc1ccc(Cl)c(S(=O)(=O)Nc2ccccc2Cl)c1`, the inhibition is 6.19%.
In the case of `COCCCn1c(C(=O)NC2CCCCC2)cc2c(=O)n3cccc(C)c3nc21`, the inhibition is 2.49%.
The value for `CCOc1ccc2[nH]c(=O)c(CN(Cc3nnnn3CCc3ccccc3)CC3CCCO3)cc2c1` (configuration not stated) was 0.283%; that for `O=C(O)CN(Cc1ccco1)S(=O)(=O)c1ccc(F)cc1` was -0.327%; that for `COc1ccccc1-n1c(SCC(=O)O)nc2sc3c(c2c1=O)CCC3` was -6.38%.
On to `COc1ccccc1CCNC(=O)C1CCN(C(=O)/C=C/c2ccccc2)CC1`, for which the inhibition was 1.36%.
Regarding `COc1cccc(-n2c(=S)sc3c(=O)n(-c4ccccc4C)c(SCC(=O)O)nc32)c1`, the inhibition is -0.498%.
The value for `S=c1[nH]nc(Nc2ccccc2)s1` was 31% (active).
In the case of `CSc1nnc2c(n1)OC(c1ccsc1)N(C(C)=O)c1ccccc1-2` (configuration not stated), the inhibition is -0.91%.
Consider `Cc1cccc(C2C3=C(CCCC3=O)N=C3c4ccccc4C(=O)C32)c1` (configuration not stated), for which the inhibition was 3.15%.
The result for `O=C(NCc1cccnc1)c1cnc2ccccc2n1` reads 1.99%.
For `O=C(COc1ccc(/C=N/NC(=O)c2ccc(O)cc2)cc1)Nc1ccc([N+](=O)[O-])cc1`, the inhibition was 71.1% (active).
For the compound `COc1ccc2c3c1O[C@H]1C[C@@H](O)C=C[C@@]31CCN(C)C2`, the inhibition is -4.23%.
Regarding `Cc1noc(C)c1NC(=O)Nc1cccc2c1O[C@H](CN(C)C(=O)Nc1ccccc1)[C@@H](C)CN([C@H](C)CO)C2=O`, the inhibition was -4.23%.
`COC(=O)CCCC1=CC2=C(c3ccccc3)C(=O)C(C)(OC(=O)C3CCCC3)C(=O)C2=CN1c1ccc(OC)cc1` (configuration not stated): the inhibition was 6.8%.
On to `COc1cc(Cl)c(C)cc1NC(=O)[C@@H]1CCCN1C(=O)c1cccs1`, for which the inhibition was -0.625%.
With `Cc1ccc(-n2c(SCC(=O)N/N=C/C=C/c3ccccc3[N+](=O)[O-])nc3ccccc3c2=O)cc1`, the inhibition was 35.1% (active).
Take `CC1(OC(=O)C2CCCC2)C(=O)C=C2C=C(c3ccc(C#N)cc3)OC=C2C1=O` (configuration not stated): the inhibition is 51.9% (active).
Turning to `CC(C)c1c(C(=O)N/N=C/c2ccccc2C(=O)O)nnn1-c1nonc1N`, the inhibition was -2.34%.
With `COC(=O)c1ccc(C(=O)OC)c(NC(=S)N2CCN(c3ccc(F)cc3)CC2)c1`, the inhibition was -1.25%.
Turning to `CC(=O)NC(Cc1c[nH]c2ccccc12)C(=O)NCCc1ccccc1` (configuration not stated), the inhibition was -5.17%.
Consider `COc1ccc(-n2c(-c3ccc(Cl)cc3)n[nH]c2=S)c(OC)c1`, for which the inhibition is 5.69%.
Turning to `COc1cc(C(F)(F)F)c(C(=O)N(C)c2ccc(Cl)cc2)cn1`, the inhibition was -3.26%.
Consider `CCOc1ccccc1Nc1nnc(SCc2ccc(C(=O)OC)o2)s1`, for which the inhibition is -2.72%.
Consider `COc1cccc(CN(C)CC(=O)Nc2sc3c(c2C#N)CCC3)c1`, for which the inhibition was -5.48%.
As to `COC(=O)c1ccc(/C=N/OCC(=O)Nc2cc(F)ccc2F)cc1`, the inhibition is -3.44%.
On to `COc1ccc(CN2CCn3ncc(C(=O)Nc4ccc(Cl)cc4Cl)c3C2=O)cc1`, for which the inhibition is -3.68%.
The value for `CCN(CC)c1ccc(NC(=O)CN2C(=O)NC3(CCc4ccccc43)C2=O)cc1` (configuration not stated) was -4.85%.

(Values after PubChem BioAssay AID602399 (Sanford-Burnham Center for Chemical Genomics, 2012).)
